# This is one part of a sample in which hits are shown more often than they occur.
# Methyltransferases: Primary Screen for Target Class Profiling of Small Molecule Inhibitors of Methyltransferases | purified enzyme, MTase-Glo SAH luminescence; active compounds read low | calls only at 40 µM | 25,000 tested, 3.9% active | AID 1745853, 2022; call rule not given here
#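 Each enzyme was assayed with SAM and its substrate. SAH formation detected by MTase-Glo luminescence; single-point 40 uM screen[…].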
# An asterisk follows results filed as active; i = inactive; + = active, no number; ! = not confirmed by another sample. % is set by controls: 0 for no effect and ±100 for the full control effect.
SMILES,Methyltransferases
CCCn1c(=O)c2ccc(Cl)cc2n2c(=O)n(CC(=O)N3CCN(c4ccccc4F)CC3)nc12,i
CC1CCC(NC(=O)C2(C)Cn3c(ccc3-c3ccco3)C(=O)N2CCc2ccccc2)CC1 (configuration not stated),i
COc1cc2c(Nc3cc(F)c(Cl)c(Cl)c3)ncnc2cc1OCC1CCCN(C)CCC1,+
C[C@]1(O)CC[C@@H]2C(C(=O)O)=CO[C@@H](O[C@@H]3O[C@H](COC(=O)c4ccc(O)cc4)[C@@H](O)[C@H](O)[C@H]3O)[C@@H]21,i
C=C1CCC2C(C)(C)CCC[C@]2(C)[C@H]1C/C=C(\CO)C(=O)C(=O)O (some centres not stated),i
C=CCn1c(=O)c2ccc(C(=O)NCC(C)C)cc2n2c(=O)n(CC(=O)NC(C)C)nc12,i
Cc1cc2c(cc3n2CC(C)(C(=O)NC2CCCCC2)N(CCCc2ccccc2)C3=O)o1 (configuration not stated),i
CC(C)CNC(=O)c1ccc2c(=O)n(CC(C)C)c3nn(CC(=O)c4ccccc4)c(=O)n3c2c1,i
Cc1ccc(CN2CCN(Cc3ccc(=O)n(C)c3)CC2)cc1,i
CC1(C(=O)NC2CCCCCC2)Cn2nc(-c3ccco3)cc2C(=O)N1CCCc1ccccc1 (configuration not stated),i
C=C1C(=O)OC2CC3(C)C(CC12)C(C)=CC(O)C3OC(C)=O (configuration not stated),+
Cc1ccccc1CCN1C(=O)c2ccc(-c3ccco3)n2CC1(C)C(=O)NC1CCCCCC1 (configuration not stated),i
O=C(CCCc1nc2ccccc2s1)N1CCc2nc3cc(-c4ccccc4)[nH]n3c(=O)c2C1,i
CC(C)Cn1c(=O)c2ccc(C(=O)NC(C)C)cc2n2c(=O)n(Cc3ccc(F)cc3)nc12,i
COc1cc(N2CCC(N(C)C)CC2)ccc1Nc1ncc(Cl)c(Nc2ccccc2P(C)(C)=O)n1,+
CC[C@@]1(O)C(=O)OCc2c1cc1n(c2=O)Cc2cc3c(CN(C)C)c(O)ccc3nc2-1,+!
Cc1ccc(NS(=O)(=O)c2cc3[nH]c(=O)[nH]c3cc2C)c(C)c1,i
c1ccc(CCNc2nc3c(-c4ccccc4)nnn3c3ccccc23)cc1,i
Cc1ccccc1NC(=O)Cn1nc2n(CCC(C)C)c(=O)c3ccc(C(=O)NC(C)C)cc3n2c1=O,i
CCC(C)NC(=O)Cn1nc2n(C)c(=O)c3ccc(C(=O)NC4CCCC4)cc3n2c1=O (configuration not stated),i
CC1(C(=O)NC2CCCCCCC2)Cn2c(cc3occc32)C(=O)N1CCCN1CCOCC1 (configuration not stated),i
CSC(=O)OCC1=C[C@@H]2OC(=O)C3=CO[C@@H](O[C@@H]4O[C@H](CO)[C@@H](O)[C@H](O)[C@H]4O)[C@H]1[C@@H]32,+
C=C1CC/C=C(/CO)C(=O)C[C@@H]2[C@@H]1C[C@@]2(C)COC(C)=O,+
CC1CCC(NC(=O)C2(C)Cn3c(cc4occc43)C(=O)N2Cc2cccc(Cl)c2)CC1 (configuration not stated),i
CCOc1ccccc1CN1C(=O)c2cc3occc3n2CC1(C)C(=O)NC1CCCCCC1 (configuration not stated),i
SMILES,Methyltransferases
CCCN1C(=O)c2cc3ccc(OC)cc3n2CC1(C)C(=O)NC1CCCC1 (configuration not stated),i
COC(=O)C1=CO[C@@H](O[C@@H]2O[C@H](CO)[C@@H](O)[C@H](O)[C@H]2O)[C@@H]2C(COC(C)=O)=C[C@H](O)[C@H]12,i
O=C(O)CC(CCc1ccccc1)OC1OC(CO)C(O)C(O)C1O (configuration not stated),+
CC(C)Cn1c(=O)c2ccccc2n2c(SCC(=O)NC3CCCCC3)nnc12,i
CCCN1C(=O)c2c(C(=O)NCCc3ccc(Cl)cc3)ncn2CC1(C)C(=O)NC1CCCC1 (configuration not stated),i
O=C(NCC1CC1)C1CCc2ncc(-c3ccc(F)cc3)n2C1 (configuration not stated),i
COc1cc2ncnc(Nc3cc(Br)c(O)c(Br)c3)c2cc1OC,i
COC(=O)c1cc2n(n1)CC(C)(C(=O)NC1CCCCCC1)N(Cc1ccccc1Cl)C2=O (configuration not stated),i
O=C(CSc1nnc2[nH]c(=O)c(-c3ccc(Cl)cc3)nn12)Nc1cccc(F)c1,i
Cc1cc2c(cc1S(=O)(=O)Nc1cccc(Cl)c1C)n(C)c(=O)n2C,i
Cc1ccc(C)c(-c2cc(C(F)(F)F)nn2-c2ccc(S(N)(=O)=O)cc2)c1,+
CCCN1C(=O)c2c(C(=O)NCc3ccc(C)cc3)ncn2CC1(C)C(=O)NC1CCCC1 (configuration not stated),i
CC(C)CNC(=O)c1ccc2c(=O)n(CC(C)C)c3nn(CC(=O)NCc4ccccc4)c(=O)n3c2c1,i
CCCn1c(=O)c2ccc(C(=O)NCC(C)C)cc2n2c(=O)n(Cc3ccccc3C)nc12,i
CC1(C(=O)NC2CCCCCCC2)Cc2ccccc2C(=O)N1CC1CCCO1 (configuration not stated),i
C/C=C/c1cc(OC)c2c(c1)[C@@H](C)[C@@H](c1ccc(O)c(OC)c1)O2,+
COc1ccc(-c2oc3ccc(C)cc3c(=O)c2O)cc1OC,+

# Screening results deposited in PubChem BioAssay by National Center for Advancing Translational Sciences (NCATS).
